The text below walks through data of article PMC7819943, “Rice protein-binding microarrays: a tool to detect cis-acting elements near promoter regions in rice”.

The full ranking holds about 68,000 sequences; the median of “fluorescence intensity (a.u.)” is about 9,100, and the highest 2% start at about 16,000. What follows is part of a selection rich in the highest values, with near analogues and random picks from the rest.

Chain of OsWRKY34 (Q0JBA9 entry or part of it): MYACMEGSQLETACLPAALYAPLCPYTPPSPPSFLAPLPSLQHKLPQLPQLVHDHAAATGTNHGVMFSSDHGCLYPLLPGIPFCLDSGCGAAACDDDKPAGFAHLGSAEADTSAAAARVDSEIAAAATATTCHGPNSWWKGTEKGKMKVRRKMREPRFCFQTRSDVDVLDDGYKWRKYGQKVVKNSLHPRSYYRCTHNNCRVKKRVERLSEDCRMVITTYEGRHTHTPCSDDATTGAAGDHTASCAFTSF

The target of this assay is OsWRKY34 (Oryza sativa, UniProt Q0JBA9 1-250). Briefly: protein-binding microarray (RPBM); PBS, 2% BSA, 51.3 ng/ul salmon testes DNA, 50 uM zinc acetate, 200 nM TF, 25 C, 1 h; high values mean tight binding. To be noted: protein: recombinant; tags: N-terminal polyhistidine and DsRed monomer fusion (pET32a); label: CyDye5-dUTP incorporated in the synthesized complementary strand; 3' TTTTT single-stranded linker to array surface; dsDNA, one strand shown. The method, boiled down:
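Transcription factors were each fused at the N-terminus to a polyhistidine tag plus DsRed and expressed in E. coli BL21-CodonPlus before Ni–NTA purification. Binding to a double-stranded custom Agilent array was carried out with 200 nM protein at 25 °C for 1 h in PBS, 2% BSA, salmon testes DNA and 50 µM zinc acetate. The binding signal is per-feature fluorescence intensity, in arbitrary units, on an Axon 4000B scanner.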
As to “CGGAGGCATGGGGAGGCTGCTGCGGCGCCAATTGTGGCCACGGAGTCACCTAGTGCAG”, the binding signal was 8860 fluorescence intensity (a.u.).

For the sequence “GGTCATACTCTCTTCGTCCCATTTAATGTACAATCATGCTCGGAGTCACCTAGTGCAG”, the binding signal is 8860 fluorescence intensity (a.u.).

Turning to “GCTTTTCTTCCTCGACAAGGCCGCCTGCACCACCGTCTCCCGGAGTCACCTAGTGCAG”, the binding signal was 10500 fluorescence intensity (a.u.).

Consider “CGCTTGATCTGGGGTGGGGTCGCGAGTGGTGGAGGAGGTGCGGAGTCACCTAGTGCAG”, for which the binding signal is 16600 fluorescence intensity (a.u.).

With “CGGCGGCGGTGGTGGGGAGGAGGAGGGCCAGCGGCAGCAACGGAGTCACCTAGTGCAG”, the binding signal is 17500 fluorescence intensity (a.u.).

On to “CTGGGATTTGGTGGAGCTCCTGCGGTGGGGTGCCAGTGATCGGAGTCACCTAGTGCAG”, for which the binding signal was 12200 fluorescence intensity (a.u.).

With “GGGAGGGGTGGCTCGGCGGCGGTGCGGGGTGGCGGTGCTCCGGAGTCACCTAGTGCAG”, the binding signal is 18700 fluorescence intensity (a.u.).

For “CCGAATCCGGCCACCCCGCCGCCTCCACGCGCATCACCGCCGGAGTCACCTAGTGCAG”, the binding signal was 11100 fluorescence intensity (a.u.).

Consider “TCCCCTACCGCTGCCCACCGCCGTCCACCACCGCCTTTCTCGGAGTCACCTAGTGCAG”, for which the binding signal was 17000 fluorescence intensity (a.u.).

On to “ATTGACTTTTTTAAAAATGTTTGACCATTCGTCTTATTCACGGAGTCACCTAGTGCAG”, for which the binding signal was 9010 fluorescence intensity (a.u.).

With “GAGCGGGGCGGGGCTGCATTTGGCGTCGCGATGGACCTCACGGAGTCACCTAGTGCAG”, the binding signal was 12600 fluorescence intensity (a.u.).

Turning to “GGGAATATTAGTGGGATGGGGATGAGGAATTGAGGAAGAACGGAGTCACCTAGTGCAG”, the binding signal was 13400 fluorescence intensity (a.u.).

Turning to “CTCCCGCCGCGACTCGCCGCCGCGCGCGGCATCTCCGGCCCGGAGTCACCTAGTGCAG”, the binding signal is 8820 fluorescence intensity (a.u.).

For the sequence “TACTGTTGCTGCTAGTTCACCATTTGCGCATTTCCTCTTCCGGAGTCACCTAGTGCAG”, the binding signal was 11700 fluorescence intensity (a.u.).

As to “TTTAAATGTATCATGTCATTGACTTTTTTATAATATTTGACGGAGTCACCTAGTGCAG”, the binding signal is 8120 fluorescence intensity (a.u.).

In the case of “AATTGGGTTCGAATTTTTCTCTGGTTCGCTTGTGATTTTGCGGAGTCACCTAGTGCAG”, the binding signal is 8240 fluorescence intensity (a.u.).

For “CTGATTTGCGGGTTCCACATGGATTTTATTTTTTTGTTTCCGGAGTCACCTAGTGCAG”, the binding signal is 11400 fluorescence intensity (a.u.).

Take “GCCAGACCGCCACCGTCCGTTTCCACAACCGTGCCAGTGCCGGAGTCACCTAGTGCAG”: the binding signal was 10700 fluorescence intensity (a.u.).

On to “AGTTGATCGCGGTCAAATCGTCACGTTAGTTGAACCCGGTCGGAGTCACCTAGTGCAG”, for which the binding signal is 8260 fluorescence intensity (a.u.).

With “GGGTATTGTAGTAACTTCCTGTGCACCATCGGGGTTAAGACGGAGTCACCTAGTGCAG”, the binding signal was 10500 fluorescence intensity (a.u.).

Consider “TGCACTAGTATGTATGACGTTGACTGTTTTTTTAAGGACGCGGAGTCACCTAGTGCAG”, for which the binding signal is 10200 fluorescence intensity (a.u.).

“AGTACACACCATTTGACATCCTGATTATGTATAGTAATTTCGGAGTCACCTAGTGCAG”: the binding signal is 8350 fluorescence intensity (a.u.).

“CTCTCTCTTCTTCTTCGTGTTGTTGTTTCTCTCTCTGTCTCGGAGTCACCTAGTGCAG”: the binding signal was 11700 fluorescence intensity (a.u.).

On to “TGGTGACTGGGTAGGTGGTGGTGGTGGTGCGCGGCGGCGGCGGAGTCACCTAGTGCAG”, for which the binding signal is 8620 fluorescence intensity (a.u.).

For the sequence “GCAAGTACTTGGTGGTATATGTTGTTTGGAATAAAAAGGTCGGAGTCACCTAGTGCAG”, the binding signal was 8320 fluorescence intensity (a.u.).

As for “GGGTGAAAATGTCTGGTTTTGTGGTTTAAGGGTGTAATTCCGGAGTCACCTAGTGCAG”, the binding signal is 8700 fluorescence intensity (a.u.).

In the case of “TTTCCACCGTTTGGCGTTTGGGTAGGGTTGGGATGGGATGCGGAGTCACCTAGTGCAG”, the binding signal was 17200 fluorescence intensity (a.u.).

On to “AACACCGTTCCTCCGCCGCGCCGTCATTGCCACCGGCCTCCGGAGTCACCTAGTGCAG”, for which the binding signal is 9730 fluorescence intensity (a.u.).

Consider “ACTTGATGTTCTTTCGTTCTTTCCTGCGAAAACGTCAGGCCGGAGTCACCTAGTGCAG”, for which the binding signal is 25600 fluorescence intensity (a.u.).

With “CGATACTTTCATGGGTGGGTCCTATGTTGCACGGTTGGTTCGGAGTCACCTAGTGCAG”, the binding signal is 22900 fluorescence intensity (a.u.).

Turning to “AAATATGGTGGGCCCCACATGGCTGCGCCTCAAGCTTCTCCGGAGTCACCTAGTGCAG”, the binding signal was 9100 fluorescence intensity (a.u.).

On to “CTATATTCGAGGGAGTCCTTGTGGACTTTTTCCTTCTTTCCGGAGTCACCTAGTGCAG”, for which the binding signal was 9390 fluorescence intensity (a.u.).

In the case of “GGGAGGGAGAGGAGGCGGAGGAGGAGGAGGTGGAGGAGTACGGAGTCACCTAGTGCAG”, the binding signal is 8610 fluorescence intensity (a.u.).

As to “CCCGTGCTCTTTGTAGATTTACTACCTTTGGACTTGACCTCGGAGTCACCTAGTGCAG”, the binding signal was 11200 fluorescence intensity (a.u.).

Take “CTGTATTTGACTGTTACTGCTTTTGGATTTTGTTTCATTTCGGAGTCACCTAGTGCAG”: the binding signal was 10800 fluorescence intensity (a.u.).

“TACCTCTCTTCTCTTCTCCAATCTCTATCTATGTCTTCTTCGGAGTCACCTAGTGCAG”: the binding signal is 8640 fluorescence intensity (a.u.).

For “AATCTAACATGGATTTGCGCACACACTTGTCGTAACGTACCGGAGTCACCTAGTGCAG”, the binding signal is 9480 fluorescence intensity (a.u.).

For “GCTAGGTCAACTTTGCTCTCAGCTCTCGCTCCCGATGCCACGGAGTCACCTAGTGCAG”, the binding signal is 9760 fluorescence intensity (a.u.).

For the sequence “CATATACTCCCTCCGTTTTTTAATAGATGACGCCGTTGACCGGAGTCACCTAGTGCAG”, the binding signal was 12300 fluorescence intensity (a.u.).

Consider “AGAACGAACAGTCAAACATATGCTAAAAAGTCAACGGTGTCGGAGTCACCTAGTGCAG”, for which the binding signal is 10200 fluorescence intensity (a.u.).

Turning to “TTTCTTGGCTGGTTTGGTTGTGGATTGGATTGGATTGGGTCGGAGTCACCTAGTGCAG”, the binding signal was 16100 fluorescence intensity (a.u.).

Regarding “TCCTTTCCTACATGTCGCCTTTGCCGTCGCCTCAACCACACGGAGTCACCTAGTGCAG”, the binding signal was 14200 fluorescence intensity (a.u.).
